# Measurements as given in PubChem BioAssay (NCI).
# Several values for one entry are separate records, joined by “and”; a condition that tells them apart may be missing. Identical values can stand only once. The panel holds about 79,000 compounds, 15% with a hit somewhere; the sample as a whole holds those more often. A structure can be active in one record and inactive in another. Activity calls are given as the source filed them. Cut-off read from the data, not from the text of the source: active = growth inhibition above about 70%; inactive = the rest.
# Key:
# [1] = NCI Yeast Anticancer Drug Screen. Data for the rad50 strain (AID 155);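 note: 0% = growth of vehicle-only cultures of the same strain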; details: S. cerevisiae rad50 strain growth inhibition, stronger effect = higher value
# In short: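 Genetically altered yeast (DNA repair pathway); compound treatment; growth inhibition vs vehicle ctrl.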
# [2] = NCI Yeast Anticancer Drug Screen. Data for the mec2-1 strain (AID 157); details: S. cerevisiae mec2-1 strain, stronger effect = higher value
# In short: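 Growth inhibition is read against vehicle-treated controls after compound exposure of the mec2-1 yeast strain, which is defective in DNA damage repair or cell cycle control.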
# [3] = NCI Yeast Anticancer Drug Screen. Data for the sgs1 mgt1 strain (AID 161);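 note: 0% = growth of cultures given vehicle only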; details: S. cerevisiae sgs1 mgt1 strain, stronger effect = higher value
# In short: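 Yeast cells carrying a defined DNA-repair defect were exposed to test compounds. Growth inhibition was measured relative to vehicle-treated controls.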
# [4] = NCI Yeast Anticancer Drug Screen. Data for the cln2 rad14 strain (AID 165);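 note: 0% = growth equal to vehicle treated cultures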; details: S. cerevisiae cln2 rad14 strain, stronger effect = higher value
# In short: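 Growth inhibition, relative to vehicle-treated controls, is the read-out. The test organism is a yeast strain with defined genetic alterations, cln2 rad14.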
# [5] = NCI Yeast Anticancer Drug Screen. Data for the bub3 strain (AID 167); details: S. cerevisiae bub3 mutant strain, stronger effect = higher value
# In short: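 Yeast carrying a defined mutation is treated with each compound, and growth is compared with that of vehicle-exposed cells to give inhibition.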
# [6] = NCI Yeast Anticancer Drug Screen. Data for the mlh1 rad18 strain (AID 175); details: S. cerevisiae mlh1 rad18 strain growth inhibition, stronger effect = higher value
# In short: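 Cells of a genetically altered yeast strain, deficient in DNA damage repair, were treated with compound. Their growth was then compared with that of vehicle-treated cultures to give inhibition.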
# [7] = at 5.0 µM (retest, dose inferred, filed as 0.5)
# [8] = at 50.0 µM (retest, dose inferred, filed as 5.0)
Compound,"growth inhibition [1, 7]","growth inhibition [1, 8]",growth inhibition ([1]; at 50.0 µM),"growth inhibition [2, 7]","growth inhibition [2, 8]",growth inhibition ([2]; at 50.0 µM),"growth inhibition [3, 7]","growth inhibition [3, 8]",growth inhibition ([3]; at 50.0 µM),"growth inhibition [4, 7]","growth inhibition [4, 8]",growth inhibition ([4]; at 50.0 µM),"growth inhibition [5, 7]","growth inhibition [5, 8]",growth inhibition ([5]; at 50.0 µM),"growth inhibition [6, 7]","growth inhibition [6, 8]",growth inhibition ([6]; at 50.0 µM)
CCC1(O)C(=O)OCc2c1cc(C)[nH]c2=O (centres undefined),-124% (inactive),-25% (inactive),0.75% (inactive),-42% (inactive),-45% (inactive),0.1% (inactive),-57% (inactive),-45% (inactive),-5.5% (inactive),-62% (inactive),-64% (inactive),23.9% (inactive),-75% (inactive),-56% (inactive),4.45% (inactive),-157% (inactive),-85% (inactive),4.95% (inactive)
CCOC(=O)/C(=C\c1ccc(C(=O)OC)cc1)[Se]c1ccccc1,13% (inactive),54% (inactive),74% (active),6% (inactive),26% (inactive),40.8% (inactive),-3% (inactive),53% (inactive),64.3% (inactive),3% (inactive),44% (inactive),51.7% (inactive),18% (inactive),53% (inactive),38.4% (inactive),-11% (inactive),64% (inactive),58.8% (inactive)
CS/C([S-])=N/N=C/c1ccccn1.[Cl][Pt+],1% (inactive),58% (inactive),82.2% (active),3% (inactive),80% (active),38% (inactive),20% (inactive),96% (active),89.6% (active),-3% (inactive),29% (inactive),9.15% (inactive),-4% (inactive),77% (active),19.6% (inactive),33% (inactive),93% (active),64.2% (inactive)
O=C(CBr)Nc1ccccc1Cl,19% (inactive),99% (active),99.3% (active),-3% (inactive),99% (active),99.5% (active),40% (inactive),98% (active),99.1% (active),20% (inactive),99% (active),98.5% (active),23% (inactive),99% (active),99.5% (active),18% (inactive),99% (active),99.2% (active)
CN1CSC(=S)N(C)C1,21% (inactive),95% (active),97.3% (active),19% (inactive),99% (active),99.5% (active),17% (inactive),97% (active),95.9% (active),13% (inactive),98% (active),94.3% (active),4% (inactive),96% (active),99.5% (active),4% (inactive),96% (active),95.7% (active)
O=c1oc2ccccc2c(O)c1C(c1ccc(/C=C/c2ccccc2)cc1)c1c(O)c2ccccc2oc1=O,13% (inactive),97% (active),87.2% (active),36% (inactive),98% (active),90% (active),26% (inactive),95% (active),81.7% (active),54% (inactive),95% (active),77.5% (active),52% (inactive),97% (active),76.7% (active),7% (inactive),98% (active),91.3% (active)
COc1ccc(NP(=S)(Nc2ccc(OC)cc2)c2ccccc2)cc1,2% (inactive),54% (inactive),55% (inactive),-2% (inactive),57% (inactive),58.1% (inactive),6% (inactive),65% (inactive),49.6% (inactive),3% (inactive),51% (inactive),68.2% (inactive),-1% (inactive),78% (active),67.6% (inactive),5% (inactive),58% (inactive),28.9% (inactive)
[Se]C(=NCc1ccccc1)NCc1ccccc1,29% (inactive),61% (inactive),93.3% (active),4% (inactive),15% (inactive),6.1% (inactive),2% (inactive),19% (inactive),19.2% (inactive),-1% (inactive),-7% (inactive),-102% (inactive),3% (inactive),18% (inactive),46.2% (inactive),8% (inactive),29% (inactive),52.4% (inactive)
CCCCCOC(=O)CCl,8% (inactive),69% (inactive),54.7% (inactive),1% (inactive),16% (inactive),1.75% (inactive),4% (inactive),40% (inactive),32.2% (inactive),1% (inactive),8% (inactive),16.5% (inactive),0% (inactive),-5% (inactive),-27.6% (inactive),11% (inactive),32% (inactive),19.4% (inactive)
CN(C)CC(Cl)CCl (centres undefined),19% (inactive),86% (active),88.9% (active),-1% (inactive),71% (active),80.2% (active),14% (inactive),75% (active),43.5% (inactive),-4% (inactive),64% (inactive),55.9% (inactive),-8% (inactive),8% (inactive),9.25% (inactive),15% (inactive),82% (active),49.5% (inactive)
CCOP(=O)(OCC)/C(C#N)=C/c1cccc(Br)c1,19% (inactive),88% (active),88.2% (active),-4% (inactive),90% (active),87.2% (active),3% (inactive),94% (active),85.3% (active),24% (inactive),91% (active),72.2% (active),5% (inactive),92% (active),75.2% (active),-3% (inactive),94% (active),85.8% (active)
CC[C@](C)(O)C(=O)O[C@H]1C(=O)O[C@@H]2C[C@H]3C(C)=CC(=O)[C@@H](O)[C@]3(C)[C@H]3[C@@]4(O)OC[C@]32[C@@H]1[C@@H](C)[C@H]4O,17% (inactive),94% (active),68% (inactive),21% (inactive),90% (active),46.6% (inactive),14% (inactive),91% (active),61.8% (inactive),33% (inactive),97% (active),71.6% (active),6% (inactive),97% (active),70.3% (active),9% (inactive),94% (active),74.3% (active)
Cc1ccc([C@H]2N[C@@H]2c2ccccn2)cc1,-16% (inactive),-22% (inactive),6.35% (inactive),-18% (inactive),1% (inactive),7% (inactive),-5% (inactive),-12% (inactive),3.45% (inactive),-15% (inactive),-5% (inactive),30.1% (inactive),-4% (inactive),-2% (inactive),-2.75% (inactive),-5% (inactive),-10% (inactive),19% (inactive)
CC(O)([CH2][Hg][Cl])C(O)[CH2][Hg][Cl] (centres undefined),98% (active),99% (active),99.2% (active),99% (active),100% (active),99.5% (active),98% (active),99% (active),99.3% (active),98% (active),99% (active),97.7% (active),99% (active),99% (active),99.4% (active),99% (active),99% (active),97.5% (active)
C=C(CC(=O)O)C(=O)O (tested in a mixture with another compound),-1% (inactive),0% (inactive),-3.6% (inactive) and 99.4% (active),8% (inactive),0% (inactive),28% (inactive) and 99.5% (active),-1% (inactive),-1% (inactive),-21.9% (inactive) and 98.8% (active),0% (inactive),-2% (inactive),39% (inactive) and 99.6% (active),-3% (inactive),-4% (inactive),-3.25% (inactive) and 99% (active),0% (inactive),-1% (inactive),18.6% (inactive) and 99.2% (active)
c1ccc2c(c1)CCc1c-2[nH]c2ccccc12,-67% (inactive),79% (active),72.2% (active),-8% (inactive),77% (active),36.4% (inactive),-9% (inactive),90% (active),71.7% (active),-60% (inactive),65% (inactive),51.8% (inactive),-48% (inactive),87% (active),89.8% (active),-43% (inactive),83% (active),83.2% (active)
FC(F)(F)c1nnn[n-]1.[Au+].c1ccc([PH+](c2ccccc2)c2ccccc2)cc1,99% (active),97% (active),97.6% (active),100% (active),97% (active),97.2% (active),99% (active),98% (active),95.6% (active),99% (active),96% (active),94.5% (active),98% (active),97% (active),96.3% (active),99% (active),97% (active),94.7% (active)
CCCC[CH2][Pb]([CH2]CCCC)([CH2]CCCC)[O]C(C)=O,99% (active),96% (active),99% (active),99% (active),98% (active),99.2% (active),100% (active),99% (active),98.8% (active),99% (active),95% (active),98% (active),100% (active),97% (active),98% (active),99% (active),93% (active),98.5% (active)
